GluA2 TARP mod – modulators of AMPA receptor GluA2-stargazin complexes | O88602+P19491 | HEK293 GluA2+stargazin, membrane potential dye (FDSS), glutamate EC50; hits were called plate by plate, in both directions | calls only at 30 µM | hit rate 3.5% among 40,000;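 active = any of four per-well response measures lying three or more SD from its plate-wide compound average, in either direction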
Target sequence (O88602 whole entry, looked up): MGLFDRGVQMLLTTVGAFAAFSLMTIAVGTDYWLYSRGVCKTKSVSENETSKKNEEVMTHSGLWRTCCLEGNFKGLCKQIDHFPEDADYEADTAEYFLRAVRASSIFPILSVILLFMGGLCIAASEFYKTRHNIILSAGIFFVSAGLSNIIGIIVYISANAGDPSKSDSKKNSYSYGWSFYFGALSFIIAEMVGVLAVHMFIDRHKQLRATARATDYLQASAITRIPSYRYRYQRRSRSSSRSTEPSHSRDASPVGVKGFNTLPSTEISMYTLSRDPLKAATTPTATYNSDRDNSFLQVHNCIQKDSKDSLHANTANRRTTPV
Target sequence (P19491 whole entry, looked up): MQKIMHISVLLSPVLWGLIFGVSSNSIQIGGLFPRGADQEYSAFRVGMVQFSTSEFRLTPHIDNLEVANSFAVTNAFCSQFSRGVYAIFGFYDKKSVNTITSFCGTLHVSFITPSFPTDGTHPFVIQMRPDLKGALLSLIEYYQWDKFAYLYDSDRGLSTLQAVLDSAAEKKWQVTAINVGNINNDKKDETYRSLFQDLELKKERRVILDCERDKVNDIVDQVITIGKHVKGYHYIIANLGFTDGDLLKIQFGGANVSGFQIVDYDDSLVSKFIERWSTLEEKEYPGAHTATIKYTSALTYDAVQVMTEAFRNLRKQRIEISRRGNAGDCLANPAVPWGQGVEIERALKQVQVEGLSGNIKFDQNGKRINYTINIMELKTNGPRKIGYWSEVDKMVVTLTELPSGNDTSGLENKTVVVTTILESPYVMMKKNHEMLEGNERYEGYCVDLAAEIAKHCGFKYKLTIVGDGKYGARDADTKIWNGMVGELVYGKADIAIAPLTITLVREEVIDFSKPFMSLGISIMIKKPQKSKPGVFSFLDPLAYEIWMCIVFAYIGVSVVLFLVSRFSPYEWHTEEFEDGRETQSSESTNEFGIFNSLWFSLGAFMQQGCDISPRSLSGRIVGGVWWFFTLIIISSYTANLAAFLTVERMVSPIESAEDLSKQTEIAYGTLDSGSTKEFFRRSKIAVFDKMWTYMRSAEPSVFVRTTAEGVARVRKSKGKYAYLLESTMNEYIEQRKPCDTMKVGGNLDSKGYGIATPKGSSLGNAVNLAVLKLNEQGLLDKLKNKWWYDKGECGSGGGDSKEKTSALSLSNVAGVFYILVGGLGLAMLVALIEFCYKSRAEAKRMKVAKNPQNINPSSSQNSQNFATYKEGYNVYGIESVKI
GIRK2 activator – Activators of human GIRK2-containing channels; P48051; HEK293 GIRK2/NPY4 cells, thallium flux fluorescence; activation (% efficacy), % for hits at 37.5 µM; 34,000 tested, under 10 active; AID 1259324;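 active = primary screen hit, no activity in plain HEK293 cells, and in GIRK2-only cells above 5% efficacy rising with concentration; inactive = the rest, including fluorescent compounds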;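 note: efficacy is normalized control-subtracted fluorescence 15 s after thallium addition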
Of the large screens only hits and unclear results are named; the others gave an inactive call; ! = not active in a repeat. The sample as a whole holds a higher share of hits than the screen did.

CCCc1c(C(=O)Nc2cccc(C(=O)OC)c2)nnn1-c1ccccc1	GluA2 TARP mod active
CCCCn1c(-c2ccc([N+](=O)[O-])cc2)nc2c(c(=O)c3ccccc3n2C)c1=O	GluA2 TARP mod active (no result: GIRK2 activator)
COC(=O)c1ccc2c(=O)n(CC(=O)N3CCN(c4cc(Cl)ccc4C)CC3)c(=S)[nH]c2c1	none
CCOc1cc(S(=O)(=O)N2CCN(C(=O)c3ccco3)CC2)c(OCC)cc1C	none (no result: GluA2 TARP mod)
O=C(Nc1cccc(C(F)(F)F)c1)c1cc(-c2ccccc2)nc2ccccc12	none (no result: GIRK2 activator)
CC(=O)c1sc(=Nc2ccccc2Cl)n(CCCN2CCOCC2)c1C	GluA2 TARP mod active
COc1cc(S(=O)(=O)N2CCN=C2c2ccccc2)ccc1F	none (no result: GIRK2 activator)
CCN(CC)C(=O)n1nc(C)c(CN2C(=O)c3ccccc3C2=O)c1C	none
COc1ccc(-n2ccnc(SCC(=O)Nc3cc(C)cc(C)c3)c2=O)cc1	none
O=C(NCc1cccc2ccccc12)NCC(O)C1CCCCC1 (stereo not given)	none (no result: GluA2 TARP mod)
COc1cc(C(=O)N2C(=S)C(c3ccc(Br)cc3)=NC2(C)C)cc(OC)c1OC	none
Cc1c(Cl)ccc2sc(N(CCCN(C)C)C(=O)c3ccn(C)n3)nc12	none
CCc1nc2sc(C(c3ccccc3F)N3CCN(C(C)=O)CC3)c(O)n2n1 (stereo not given)	none (no result: GIRK2 activator)
CCN1CC(c2nc3ccccc3n2Cc2c(Cl)cccc2Cl)CC1=O (stereo not given)	GluA2 TARP mod active (no result: GIRK2 activator)
COCCn1c(=O)c2c(nc3n(-c4ccccc4F)c(C)c(C)n23)n(C)c1=O	none (no result: GIRK2 activator)
COc1ccc(S(=O)(=O)CCC(=O)N(Cc2ccccc2)c2nc3ccccc3s2)cc1	none
CCOc1ccccc1C(=O)NCC(O)(c1ccccc1)C1CC1 (stereo not given)	GluA2 TARP mod active (no result: GIRK2 activator)
CN1CCN(c2nc(Nc3cccc(O)c3)nc3ccccc23)CC1	GluA2 TARP mod active (no result: GIRK2 activator)
CCN(CC)C(=O)Cn1c(C2CC(=O)N(c3ccccc3C)C2)nc2ccccc21 (stereo not given)	none
CCCN(CCC)S(=O)(=O)c1ccc(C(=O)N2CCc3ccccc32)cc1	none (no result: GIRK2 activator)
CS(=O)(=O)c1ccc(SCC(=O)N2CCOCC2)c([N+](=O)[O-])c1	none (no result: GIRK2 activator)
CC(C)(C)n1nc2c(c1-n1cccc1)CN(C(=O)c1nc3ccccc3s1)C2	none
COc1ccccc1-c1cnn2c(Nc3ccccc3)cc(C)nc12	none
Cc1ccc(S(=O)(=O)N2CCCCC2CC(=O)NC2CCCCC2)cc1 (stereo not given)	none (no result: GIRK2 activator)
COc1cc(S(=O)(=O)NCCNc2cc(-n3cccn3)ncn2)c(C)cc1C	none
O=C(NCCCn1cccc1)c1ccccc1	GluA2 TARP mod active
CC(C)c1nnc(C2CCN(C(=O)CCSc3ccccc3)CC2)o1	none
O=C(c1cccs1)N1CCc2cc(S(=O)(=O)NC3CCCC3)ccc21	none
COc1cc(/C=C2\Oc3cc(O)ccc3C2=O)cc(OC)c1OC	GluA2 TARP mod active (no result: GIRK2 activator)
COC(=O)C(C)n1c(C)c(C)n2c3c(=O)n(C)c(=O)n(C)c3nc12 (stereo not given)	GluA2 TARP mod active
O=C1/C(=C/c2cccs2)Oc2cc(O)ccc21	GluA2 TARP mod active (no result: GIRK2 activator)
COc1ccc(C2(CNS(=O)(=O)c3cccnc3)CCCC2)cc1	none
CCCCN1CC(c2nc3ccccc3n2Cc2ccc(Cl)cc2)CC1=O (stereo not given)	none (no result: GIRK2 activator)
O=C(Cn1cnc(-c2cccs2)cc1=O)NCCOc1ccc(-c2ccco2)nn1	GluA2 TARP mod active
COc1ccccc1CNC(=O)c1ccc(Cn2c(=O)[nH]c3ccccc3c2=O)cc1	none
COc1ccccc1CNC(=O)C(=O)NCCC1CCCCN1S(=O)(=O)c1ccc(F)cc1 (stereo not given)	none (no result: GIRK2 activator)
CC(C)(C)n1ncc2c(=O)n(NC(=O)Cc3ccc(Cl)cc3)cnc21	none
O=C(Nc1cc(F)ccc1F)c1ccc(=O)n(Cc2cccc(F)c2)c1	none
O=C(CC1CCCCN1S(=O)(=O)c1ccccc1)NC1CCCCC1 (stereo not given)	GluA2 TARP mod active (no result: GIRK2 activator)
O=S(=O)(NCC(O)(c1ccco1)C1CC1)c1cc(F)ccc1F (stereo not given)	none
CCOc1ccccc1NC(=O)CSc1nnnn1-c1cccc(C)c1	GluA2 TARP mod active!
CC(C)CNC(=O)c1cc2c(=O)n(C)c(=O)n(C)c2s1	none
CN(C)C(CNC(=O)c1cc2ccccc2oc1=O)c1cccn1C (stereo not given)	none
CC(C)(C)c1ccc(S(=O)(=O)c2cc3cc(F)cc(F)c3oc2=O)cc1	none (no result: GIRK2 activator)
COc1cc(C(=O)Oc2ccc3c(c2)O/C(=C\c2cccs2)C3=O)cc(OC)c1OC	none (no result: GIRK2 activator)
COc1ccccc1NC(=S)NCCc1ccc(Cl)cc1	none (no result: GIRK2 activator)
O=C(NCCC(c1ccccc1)c1ccccc1)C(=O)Nc1ccc(F)cc1	none
COc1ccc(S(=O)(=O)NCC#CCN(C(C)C)C(C)C)cc1OC	none (no result: GIRK2 activator)
Cc1ccc(S(=O)(=O)CCCC(=O)Nc2ccc([N+](=O)[O-])cc2)cc1	none
CCOc1ccccc1NC(=O)CSc1nnnn1-c1ccccc1C(F)(F)F	none
CC1CN(CC(O)COc2cccc3ccccc23)CC(C)O1 (stereo not given)	none (no result: GIRK2 activator)
O=C(CC1CCCCN1S(=O)(=O)c1ccccc1)NC1CCCCCC1 (stereo not given)	GluA2 TARP mod active (no result: GIRK2 activator)
O=C(NCc1ccsc1)c1cccc(C(F)(F)F)c1	GluA2 TARP mod active
CCC(=O)OCCN1C(=O)c2cccc3c(N4CCCCC4)ccc(c23)C1=O	GluA2 TARP mod active (no result: GIRK2 activator)
Cc1ccc(NC(=O)Cn2cc(-c3ccccc3)c(N3CCOCC3)n2)cc1C	none
CCS(=O)(=O)N1CCN(c2ccc(Nc3cccc(C)n3)nn2)CC1	GluA2 TARP mod active
O=C(Nc1cccc(C(F)(F)F)c1)C1CC(=O)N(c2ccc(F)cc2)C1 (stereo not given)	GluA2 TARP mod active (no result: GIRK2 activator)
CC(=O)C(C)n1c(-c2ccccc2)cn2c3c(=O)n(C)c(=O)n(C)c3nc12 (stereo not given)	none
O=C(Nc1nc2ccc([N+](=O)[O-])cc2s1)c1ccc(S(=O)(=O)N2CCCCC2)cc1	none (no result: GIRK2 activator)
O=C(Nc1sc2c(c1-c1nc3ccccc3s1)CCN(Cc1ccccc1)C2)c1cccs1	GluA2 TARP mod active (no result: GIRK2 activator)
Cc1ccccc1C(=O)NCC(O)(c1ccccc1)C1CC1 (stereo not given)	none (no result: GIRK2 activator)
COc1ccc(NC(=O)Cc2csc(Nc3cccc(C(F)(F)F)c3)n2)c(OC)c1	none
COC(=O)c1c2c(nc3c1c(-c1ccco1)nn3C1CCS(=O)(=O)C1)CCC2 (stereo not given)	none (no result: GluA2 TARP mod)
COc1cc(/C=C2\SC(=S)N(c3ccc(O)c(C(=O)O)c3)C2=O)ccc1O	none (no result: GIRK2 activator)
CCOC(=O)C1C(=O)CC(C)(O)C(C(=O)OCC)C1c1ccc(C)cc1 (stereo not given)	GluA2 TARP mod active
Cc1cc(N2CCN(C(=O)COc3ncccn3)CC2)nc(N2CCCCC2)n1	none (no result: GluA2 TARP mod)
CC(C)N(C(=O)CSc1ccc(NC(=O)C2CC2)nn1)C(C)C	none
COc1ccc(S(=O)(=O)N2CCN(c3ccc(Nc4cccnc4)nn3)CC2)cc1	GluA2 TARP mod active
Cn1c(=O)c2c(nc3n(CC(=O)C(C)(C)C)c(-c4ccccc4)cn23)n(C)c1=O	none
O=C(Nc1nc2c(s1)CSc1ccccc1-2)c1cc2ccccc2o1	GluA2 TARP mod active (no result: GIRK2 activator)
O=S(=O)(c1cccs1)N1CCC(Cn2c(COc3ccccc3)nc3ccccc32)CC1	none
COc1cccc(C(CNC(=O)C(=O)Nc2cccc(C)c2)N2CCOCC2)c1 (stereo not given)	none
COc1ccccc1CNC(=O)CC1CCCCN1S(=O)(=O)c1ccccc1 (stereo not given)	none (no result: GIRK2 activator)
COc1ccc(S(=O)(=O)N2CCN(c3ccc(Nc4cccc(C)n4)nn3)CC2)cc1Cl	GluA2 TARP mod active
CCOC(=O)c1ccccc1NC(=O)CN1CCCN(Cc2cc(C)ccc2C)S1(=O)=O	GluA2 TARP mod active

Screening results from PubChem BioAssay.
